Experimental findings from PubChem BioAssay (NCATS) are described below.

Structures are written as SMILES. Inconclusive results are not listed. Active and inactive are the calls of the source. Calls follow the shape of the dose curve; as a rule, active = well fitted curve in the direction sought with a large enough effect; inconclusive = small, poorly fitted or top-dose-only effect, or another doubt; inactive = no such curve, though single readings can be large; an effect the other way counts as inactive or inconclusive.
Also: top concentration of the series differs between compounds.

Test system in one assay: not listed separately
The assay is described as follows: Primary qHTS for inhibitors of La Crosse Virus (LACV) - induced cell death in SH-SY5Y cells (AID 1508616).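 Also: 0% = infected DMSO wells and 100% = uninfected DMSO wells; higher means more rescue of cells from virus-induced death.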 The settings on record: SH-SY5Y LACV cytopathicity rescue, ATP luminescence, 6 d; series mostly up to 4.29 µM; activity change: at the top concentration. An outline of the steps: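 Protection against LACV-induced cell death is scored in SH-SY5Y cells exposed to compounds and virus (0.01 MOI) for 6 days. Data normalized to virus-infected DMSO wells and virus-free DMSO wells.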
As to `CO/N=C(\C(=O)N[C@@H]1C(=O)N2C(C(=O)O)=C(CSc3nc(=O)c(O)nn3C)CS[C@H]12)c1csc(N)n1`, the “activity change” value is -13.5% (inactive).
Regarding `NCCNCCNCCNCCN`, the activity change was -4.84% [at 0.858 µM] (inactive).
Same read-out and setting: under `NCC(=O)CCC(=O)O` stands -5.88% (inactive); under `O=C(O)COc1nn(Cc2ccccc2)c2ccccc12`, -0.247% (inactive).
The same measure, in the same setting: under `CCOC(=O)[C@H](CCc1ccccc1)N[C@@H](C)C(=O)N1C(=O)N(C)C[C@H]1C(=O)O` stands 14.9% (inactive); under `Cc1ccc2nc(N)[nH]c(=O)c2c1Sc1ccncc1`, 8.18% (inactive); under `CC/C=C(\C(=O)N[C@@H]1C(=O)N2C(C(=O)OCOC(=O)C(C)(C)C)=C(COC(N)=O)CS[C@H]12)c1csc(N)n1`, -6.86% (inactive).
On to `CN(C)CCCO[C@@H]1[C@H]2OC(C)(C)O[C@H]2O[C@@H]1C(O)CO` (stereo partly drawn), for which the “activity change” value is 18.1% (inactive).
Same read-out and setting: for `O=S(=O)(O)c1cc(I)c(O)c2ncccc12` the value was 29% (inactive).
Consider `C/C(=C(\CCOP(=O)(O)O)SC(=O)c1ccccc1)N(C=O)Cc1cnc(C)nc1N`, for which the activity change was -1.14% [at 0.431 µM] (inactive).
As for `Nc1ccc(S(=O)(=O)Nc2nccs2)cc1`, the “activity change” value is 15.8% (inactive).
Take `CC(=O)O[C@@]12CO[C@@H]1C[C@H](O)[C@@]1(C)C(=O)[C@H](O)C3=C(C)[C@@H](OC(=O)[C@H](O)[C@@H](NC(=O)OC(C)(C)C)c4ccccc4)C[C@@](O)([C@@H](OC(=O)c4ccccc4)[C@H]21)C3(C)C`: the “activity change” value was -76.7% (inactive).
Same read-out and setting: under `O=C1OC(OC(=O)c2cccnc2Nc2cccc(C(F)(F)F)c2)c2ccccc21` (stereo not drawn) stands -0.403% (inactive).
The same measure, in the same setting: under `CCOc1ccc2ccccc2c1C(=O)N[C@@H]1C(=O)N2[C@@H]1SC(C)(C)[C@@H]2C(=O)O` stands -2.65% (inactive); under `O=c1cc[nH]c(=O)[nH]1`, -8.57% (inactive).
On to `CC1(C)CO[C@@H](CC(=O)O)CN1`, for which the “activity change” value is 10.8% (inactive).
The same measure, in the same setting: under `Cc1cccc(C)c1NC(=O)CN(CC(=O)O)CC(=O)O` stands -4.78% (inactive).
In the case of `OCC(CO)N[C@H]1C[C@](O)(CO)[C@@H](O)[C@H](O)[C@H]1O`, the “activity change” value is -6.41% (inactive).
The same measure, in the same setting: for `NC(=O)NC(=O)Cc1ccccc1` the value was 15.9% (inactive).
On the same count and under the same terms, for `CN1CCOC(c2ccccc2)c2ccccc2C1` (stereo not drawn) the value was -6.43% (inactive); for `COc1cc(C(=O)N2CCOCC2)cc(OC)c1OC`, 31.5% (inactive).
Same read-out and setting: for `O=Cc1ccccc1C=O` the value was -12.9% (inactive); for `CC(=O)Oc1ccc(C2(c3ccc(OC(C)=O)cc3)C(=O)Nc3ccccc32)cc1`, -2.9% (inactive).
In the case of `CN(N=O)C(=O)N[C@@H]1[C@@H](O)[C@H](O)[C@@H](CO)O[C@@H]1O`, the “activity change” value was -1.05% (inactive).
Same read-out and setting: for `CCCCc1ncc(/C=C(\Cc2cccs2)C(=O)O)n1Cc1ccc(C(=O)O)cc1` the value was 40.5% (inactive); for `Cc1ccc(C(C)C)cc2c(C)ccc1-2`, 12.1% (inactive); for `Cc1cc2c(cc1S(N)(=O)=O)S(=O)(=O)CCC2`, 10.1% (inactive).
On the same count and under the same terms, under `Oc1ccc(C(O)CNCCCCCCNCC(O)c2ccc(O)c(O)c2)cc1O` (stereo not drawn) stands 3.78% (inactive).
The same measure, in the same setting: for `CC1CC(OC(=O)C(O)c2ccccc2)CC(C)(C)N1C` (stereo not drawn) the value was 8.45% (inactive); for `Oc1cn2c(n1)Nc1ccc(Cl)c(Cl)c1C2`, -7.43% [at 1.78 µM] (inactive).
As to `O=c1cc[nH]c(=S)[nH]1`, the “activity change” value is 31.5% (inactive).
As to `c1ccc2c(CC3=NCCN3)cccc2c1`, the “activity change” value is -8.68% (inactive).
Consider `CC1(C)[C@@H]2CC[C@@]1(C)C(=O)C2`, for which the “activity change” value was 2.36% (inactive).
For `CC1(C)OC(=O)NC1=O`, the “activity change” value is 5.11% (inactive).

In the next assay the target is Calcium and integrin-binding protein 1 (Homo sapiens) (UniProt Q99828). The assay is described as follows: Primary qHTS for Identification of Calcium Integrin Binding Protein 1 (CIB1) Competitor (AID 1508620). Also: % is scaled to controls: 0 for no effect and ±100 for the full control effect. The settings on record: CIB1-GST / FITC-alphaIIb peptide fluorescence polarization; series mostly up to 114 µM; activity change, negative = inhibition: at the top concentration. An outline of the steps: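 Fluorescence polarization competition: GST-tagged CIB1 (1 uM final) preincubated with compound 15 min at room temperature, then FITC-labelled alphaIIb peptide (100 nM final) added. After 15 min at room temperature, polarization read at Ex 480/Em 540.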
Sequence of Calcium and integrin-binding protein 1 (Homo sapiens) (Q99828 whole entry, looked up): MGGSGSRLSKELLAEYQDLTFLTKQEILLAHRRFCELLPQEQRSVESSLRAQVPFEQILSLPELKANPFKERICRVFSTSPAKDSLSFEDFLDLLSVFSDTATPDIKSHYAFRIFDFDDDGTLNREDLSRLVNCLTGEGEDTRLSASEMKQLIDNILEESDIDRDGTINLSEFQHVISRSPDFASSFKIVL
For `CO/N=C(\C(=O)N[C@@H]1C(=O)N2C(C(=O)O)=C(CSc3nc(=O)c(O)nn3C)CS[C@H]12)c1csc(N)n1`, the “activity change, negative = inhibition” value is -27.2% (inactive).
The same measure, in the same setting: under `NCCNCCNCCNCCN` stands -5.85% [at 30.2 µM] (inactive); under `NCC(=O)CCC(=O)O`, 2.01% (inactive).
With `O=C(O)COc1nn(Cc2ccccc2)c2ccccc12`, the “activity change, negative = inhibition” value was -2.2% (inactive).
Regarding `CCOC(=O)[C@H](CCc1ccccc1)N[C@@H](C)C(=O)N1C(=O)N(C)C[C@H]1C(=O)O`, the outcome was inactive.
On to `Cc1ccc2nc(N)[nH]c(=O)c2c1Sc1ccncc1`, for which the result was inactive.
The same measure, in the same setting: for `CC/C=C(\C(=O)N[C@@H]1C(=O)N2C(C(=O)OCOC(=O)C(C)(C)C)=C(COC(N)=O)CS[C@H]12)c1csc(N)n1` the value was “inactive”.
On to `CN(C)CCCO[C@@H]1[C@H]2OC(C)(C)O[C@H]2O[C@@H]1C(O)CO` (stereo partly drawn), for which the “activity change, negative = inhibition” value is 8.9% (inactive).
The same measure, in the same setting: under `O=S(=O)(O)c1cc(I)c(O)c2ncccc12` stands -9.16% (inactive).
On the same count and under the same terms, for `C/C(=C(\CCOP(=O)(O)O)SC(=O)c1ccccc1)N(C=O)Cc1cnc(C)nc1N` the value was -4.19% [at 12.4 µM] (inactive).
Regarding `Nc1ccc(S(=O)(=O)Nc2nccs2)cc1`, the outcome was inactive.
With `CC(=O)O[C@@]12CO[C@@H]1C[C@H](O)[C@@]1(C)C(=O)[C@H](O)C3=C(C)[C@@H](OC(=O)[C@H](O)[C@@H](NC(=O)OC(C)(C)C)c4ccccc4)C[C@@](O)([C@@H](OC(=O)c4ccccc4)[C@H]21)C3(C)C`, the “activity change, negative = inhibition” value was 0.633% (inactive).
With `O=C1OC(OC(=O)c2cccnc2Nc2cccc(C(F)(F)F)c2)c2ccccc21` (stereo not drawn), the “activity change, negative = inhibition” value was 2.15% (inactive).
For `CCOc1ccc2ccccc2c1C(=O)N[C@@H]1C(=O)N2[C@@H]1SC(C)(C)[C@@H]2C(=O)O`, the result was inactive.
For the compound `O=c1cc[nH]c(=O)[nH]1`, the “activity change, negative = inhibition” value is -2.33% (inactive).
On the same count and under the same terms, for `CC1(C)CO[C@@H](CC(=O)O)CN1` the value was 1.43% (inactive); for `Cc1cccc(C)c1NC(=O)CN(CC(=O)O)CC(=O)O`, 5.18% (inactive).
In the case of `OCC(CO)N[C@H]1C[C@](O)(CO)[C@@H](O)[C@H](O)[C@H]1O`, the “activity change, negative = inhibition” value is -0.0203% (inactive).
The same measure, in the same setting: under `NC(=O)NC(=O)Cc1ccccc1` stands 2.96% (inactive).
As for `CN1CCOC(c2ccccc2)c2ccccc2C1` (stereo not drawn), the outcome was inactive.
In the case of `COc1cc(C(=O)N2CCOCC2)cc(OC)c1OC`, the “activity change, negative = inhibition” value was -0.186% (inactive).
Regarding `O=Cc1ccccc1C=O`, the “activity change, negative = inhibition” value is 9.19% (inactive).
On the same count and under the same terms, for `CC(=O)Oc1ccc(C2(c3ccc(OC(C)=O)cc3)C(=O)Nc3ccccc32)cc1` the value was 3.93% (inactive).
On to `CN(N=O)C(=O)N[C@@H]1[C@@H](O)[C@H](O)[C@@H](CO)O[C@@H]1O`, for which the “activity change, negative = inhibition” value was 3.49% (inactive).
For the compound `CCCCc1ncc(/C=C(\Cc2cccs2)C(=O)O)n1Cc1ccc(C(=O)O)cc1`, the result was inactive.
Take `Cc1ccc(C(C)C)cc2c(C)ccc1-2`: the “activity change, negative = inhibition” value is -2.23% (inactive).
As to `Cc1cc2c(cc1S(N)(=O)=O)S(=O)(=O)CCC2`, the “activity change, negative = inhibition” value is 0.824% (inactive).
On the same count and under the same terms, under `Oc1ccc(C(O)CNCCCCCCNCC(O)c2ccc(O)c(O)c2)cc1O` (stereo not drawn) stands -4.73% (inactive).
Same read-out and setting: for `CC1CC(OC(=O)C(O)c2ccccc2)CC(C)(C)N1C` (stereo not drawn) the value was -0.787% (inactive).
Consider `Oc1cn2c(n1)Nc1ccc(Cl)c(Cl)c1C2`, for which the “activity change, negative = inhibition” value is 2.41% [at 57.7 µM] (inactive).
For `O=c1cc[nH]c(=S)[nH]1`, the “activity change, negative = inhibition” value is -0.488% (inactive).
As to `c1ccc2c(CC3=NCCN3)cccc2c1`, the “activity change, negative = inhibition” value is 1.33% (inactive).
For `CC1(C)[C@@H]2CC[C@@]1(C)C(=O)C2`, the “activity change, negative = inhibition” value was 6.06% (inactive).
With `CC1(C)OC(=O)NC1=O`, the “activity change, negative = inhibition” value is 1.91% (inactive).
